Activity calls are given as the source filed them. Calls come from the whole dose curve; as a rule, active = well fitted curve in the direction sought with a large enough effect in the repeat runs; inconclusive = weak or mixed curves; inactive = flat fitted curve, though single readings scatter.
Test: qHTS assay to test for compound auto fluorescence at 460 nm (blue) in HepG2 cell free culture (AID 720685)
Conditions: Cell-free culture medium, blue autofluorescence 405/460 nm; series mostly up to 91.3 µM; fluorescence, % of fluorescent control: at the top concentration
How it was run: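 Compound (23 nL) or DMSO pinned into cell-free MEM with 10% FBS; blue fluorescence read at 405/460 nm excitation/emission, expressed as auto-fluorescence equivalency to triamterene.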
% is set by controls: 0 for no effect and ±100 for the full control effect.

Compound	fluorescence, % of fluorescent control	outcome
N#Cc1c(Cl)cccc1Cl	-0.0861% (inactive)	
CCC(C)n1c(=O)[nH]c(C)c(Br)c1=O (stereo not given)	0.128% (inactive)	
CCC(=O)c1ccccc1	-0.141% (inactive)	
CCOC(=O)N(C)C(=O)CSP(=S)(OCC)OCC	0.0497% (inactive)	
CCC1(c2ccccc2)C(=O)NC(=O)NC1=O		inactive
ClC(Br)Br	-0.109% (inactive)	
CCNc1nc(NC(C)C)nc(OC)n1	-0.0834% (inactive)	
O=S(=O)(O)C(F)(F)C(F)(F)C(F)(F)C(F)(F)C(F)(F)C(F)(F)F	0.0691% (inactive)	
O=CNC(N1CCN(C(NC=O)C(Cl)(Cl)Cl)CC1)C(Cl)(Cl)Cl (stereo not given)	0.0878% (inactive)	
C=C(C)CN(CC)c1c([N+](=O)[O-])cc(C(F)(F)F)cc1[N+](=O)[O-]	-0.0429% (inactive)	
CCC1(c2ccccc2)C(=O)N=C(O)NC1=O (stereo not given)	0.0057% (inactive)	
COP(N)(=S)Oc1ccccc1C(=O)OC(C)C (stereo not given)	-0.114% (inactive)	
CN1C[C@@H](NS(=O)(=O)N(C)C)C[C@@H]2c3cccc4c3c(cn4C)C[C@H]21	-0.0695% [at 46 µM] (inactive)	
CCOP(=S)(Oc1cnc(C(C)(C)C)nc1)OC(C)C (stereo not given)	-0.0282% (inactive)	
Clc1cccc(N2CCNCC2)c1	-0.0198% [at 46 µM] (inactive)	
CC(C)CP(=S)(S)CC(C)C	0.114% (inactive)	
Cc1cc(C)nc(Nc2ccccc2)n1	0.0026% (inactive)	
CN(N=O)C(N)=O	0.053% (inactive)	
N#CC(Cl)(Cl)Cl	-0.0666% (inactive)	
C#C[C@]1(O)C=C[C@H]2[C@@H]3CCC4=CC(=O)CC[C@@H]4[C@H]3CC[C@@]21CC	0.0336% [at 46 µM] (inactive)	
Nc1ccccc1Cl	-0.0294% (inactive)	
Cc1cccc(C#N)c1	0.0559% (inactive)	
CN1CCC(O)(c2ccc(F)cc2)C(C(=O)c2ccc(F)cc2)C1 (stereo not given)	0.255% [at 46 µM] (inactive)	
ClCC(Cl)(Cl)Cl	0.0483% [at 95.7 µM] (inactive)	
CCC/C(=N\OCC)C1=C(O)CC(CC(C)SCC)CC1=O (stereo not given)	0.0566% (inactive)	

Source: PubChem BioAssay (Tox21)
